Laboratory results reported in PubChem BioAssay (NCI).
Compounds without any hit were thinned out: in the full panel of roughly 83,000, 20% have a hit.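 48-hour exposure, single concentration, 96-well plates; percent growth endpoint where 0 means no net growth. Active: below 10.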 Calls of active or inactive are those of the source.

Assays:
Test in all cases: NCI-60 one-dose screen, 48 h (100 = growth as untreated, 0 = no growth, -100 = all killed)
SR leukemia = conditions: 10 µM unless noted
RPMI-8226 leukemia = conditions: 10 µM unless noted
OVCAR-8 ovarian = conditions: 10 µM unless noted
OVCAR-5 ovarian = conditions: 10 µM unless noted
OVCAR-4 ovarian = conditions: 10 µM
SK-OV-3 ovarian = conditions: 10 µM unless noted
IGROV1 ovarian = conditions: 10 µM unless noted
OVCAR-3 ovarian = conditions: 10 µM unless noted
HS 578T breast = conditions: 10 µM unless noted
NCI/ADR-RES ovarian = conditions: 10 µM unless noted
T-47D breast = conditions: 10 µM unless noted
BT-549 breast = conditions: 10 µM unless noted
SW-620 colon = conditions: 10 µM unless noted
MCF7 breast = conditions: 10 µM unless noted
HCT-116 colon = conditions: 10 µM unless noted
HCC-2998 colon = conditions: 10 µM unless noted
KM12 colon = conditions: 10 µM unless noted
MDA-MB-435 melanoma = conditions: 10 µM unless noted

Measured: growth

O=[N+]([O-])c1cccc(N=NNc2cccc([N+](=O)[O-])c2)c1
inactive: SR leukemia 95.1% | RPMI-8226 leukemia 86% | OVCAR-8 ovarian 99.5% | OVCAR-5 ovarian 94.6% | OVCAR-4 ovarian 88.7% | SK-OV-3 ovarian 104% | IGROV1 ovarian 125% | OVCAR-3 ovarian 101% | HS 578T breast 101% | NCI/ADR-RES ovarian 94.4% | T-47D breast 76.3% | BT-549 breast 101% | SW-620 colon 91.7% | MCF7 breast 65.3% | HCT-116 colon 114% | HCC-2998 colon 104% | KM12 colon 95.2%

COC(=O)[C@H](CC(C)C)NC(=O)NC(=O)NC(=O)CI
inactive: RPMI-8226 leukemia 61.6% | OVCAR-8 ovarian 73.3% | OVCAR-5 ovarian 86.9% | OVCAR-4 ovarian 59% | SK-OV-3 ovarian 92.4% | IGROV1 ovarian 62% | HS 578T breast 106% | NCI/ADR-RES ovarian 92.2% | T-47D breast 17.3% | MDA-MB-435 melanoma 72.7% | MCF7 breast 33.2% | HCT-116 colon 50% | HCC-2998 colon 91.9% | KM12 colon 94.1%
active: SR leukemia -51% | OVCAR-3 ovarian -74.1% | SW-620 colon -51.5%

CC(C)C1=NOC(=O)C1=Cc1cn(-c2cccnc2)nc1-c1ccccc1
active: SR leukemia -22.5% | RPMI-8226 leukemia -16.6%
inactive: OVCAR-8 ovarian 89.9% | OVCAR-5 ovarian 100% | OVCAR-4 ovarian 103% | SK-OV-3 ovarian 104% | IGROV1 ovarian 102% | OVCAR-3 ovarian 108% | HS 578T breast 106% | NCI/ADR-RES ovarian 110% | T-47D breast 92.6% | BT-549 breast 125% | MDA-MB-435 melanoma 95.1% | SW-620 colon 88.8% | HCT-116 colon 81.2% | HCC-2998 colon 111% | KM12 colon 102%

COc1ccc(/C=C(/C2=NCCN2)n2ccc3ccccc32)cc1
inactive: SR leukemia 79.5% | RPMI-8226 leukemia 93.1% | OVCAR-8 ovarian 97.1% | OVCAR-5 ovarian 90% | OVCAR-4 ovarian 94.8% | SK-OV-3 ovarian 97.1% | IGROV1 ovarian 82.8% | OVCAR-3 ovarian 97.9% | HS 578T breast 84.4% | NCI/ADR-RES ovarian 93% | T-47D breast 86.2% | MDA-MB-435 melanoma 89.9% | SW-620 colon 87.1% | MCF7 breast 83.4% | HCT-116 colon 83% | HCC-2998 colon 98.5% | KM12 colon 95.8%

O=C(CSc1nccc(Nc2ccc(S(=O)(=O)Nc3ccccn3)cc2)n1)c1ccc(Cl)cc1
inactive: SR leukemia 75.5% | RPMI-8226 leukemia 71.3% | OVCAR-8 ovarian 84.2% | OVCAR-5 ovarian 111% | OVCAR-4 ovarian 80.2% | SK-OV-3 ovarian 95.4% | IGROV1 ovarian 77.9% | OVCAR-3 ovarian 95.8% | HS 578T breast 89.1% | NCI/ADR-RES ovarian 103% | T-47D breast 50.6% | MDA-MB-435 melanoma 118% | SW-620 colon 105% | MCF7 breast 91.4% | HCT-116 colon 92.2% | HCC-2998 colon 106% | KM12 colon 97.6%

O=C(CCCSc1nc(-c2ccccc2)cc(-c2ccccc2)n1)NO
inactive: RPMI-8226 leukemia 14.9% | OVCAR-4 ovarian 11.9% | IGROV1 ovarian 12.6% | HS 578T breast 45.2% | MDA-MB-435 melanoma 12.3% | SW-620 colon 16% | HCC-2998 colon 17.7% | KM12 colon 14.4%
active: SR leukemia 1.05% | OVCAR-8 ovarian 5.38% | OVCAR-5 ovarian 9.78% | SK-OV-3 ovarian -18.6% | OVCAR-3 ovarian -5.33% | NCI/ADR-RES ovarian -12.1% | T-47D breast -2.43% | MCF7 breast 9.38% | HCT-116 colon 9.52%

CCC(C)[C@H](NC(=O)NC(=O)NC(=O)CI)C(=O)OC (stereo partly specified)
active: SR leukemia -40.7% | OVCAR-3 ovarian -39.5% | SW-620 colon 9.41%
inactive: RPMI-8226 leukemia 61.9% | OVCAR-8 ovarian 88.1% | OVCAR-5 ovarian 94.3% | OVCAR-4 ovarian 63.6% | SK-OV-3 ovarian 88.4% | IGROV1 ovarian 80.7% | HS 578T breast 84.9% | NCI/ADR-RES ovarian 98.4% | T-47D breast 38.5% | MDA-MB-435 melanoma 69.5% | MCF7 breast 42.1% | HCT-116 colon 65.2% | HCC-2998 colon 103% | KM12 colon 100%

Nc1nc(Cl)c2ncn(Cc3cc4c(cc3I)OCO4)c2n1
inactive: RPMI-8226 leukemia 34.8% | OVCAR-8 ovarian 60.7% | OVCAR-5 ovarian 72.8% | OVCAR-4 ovarian 79.7% | SK-OV-3 ovarian 58.7% | IGROV1 ovarian 83.2% | OVCAR-3 ovarian 41.9% | HS 578T breast 81.2% | NCI/ADR-RES ovarian 58% | T-47D breast 30.9% | MDA-MB-435 melanoma 34.6% | SW-620 colon 18.3% | MCF7 breast 18.9% | HCT-116 colon 16.7% | HCC-2998 colon 76.4%
active: SR leukemia 9.76% | KM12 colon 9.48%

COc1cc2c(c(Br)c1N)-c1cc(Br)c(N)cc1C2=O
active: MCF7 breast 3.68%
inactive: SR leukemia 47.2% | RPMI-8226 leukemia 85.9% | OVCAR-8 ovarian 29.1% | OVCAR-5 ovarian 16.3% | OVCAR-4 ovarian 22.2% | SK-OV-3 ovarian 74.5% | IGROV1 ovarian 31.9% | OVCAR-3 ovarian 83.4% | HS 578T breast 38.1% | NCI/ADR-RES ovarian 47.8% | T-47D breast 18.4% | BT-549 breast 77.9% | SW-620 colon 75.3% | HCT-116 colon 62.9% | HCC-2998 colon 52.1% | KM12 colon 66.6%

O=C(O)c1cn(C2CC2)c2cc(N3CCN(Cc4c(O)ccc5ccccc45)CC3)c(F)cc2c1=O
inactive: RPMI-8226 leukemia 73.5% | OVCAR-8 ovarian 16.8% | OVCAR-5 ovarian 40.8% | OVCAR-4 ovarian 18.2% | SK-OV-3 ovarian 48.4% | IGROV1 ovarian 32.1% | NCI/ADR-RES ovarian 45.4% | T-47D breast 29.5% | MDA-MB-435 melanoma 24.3% | SW-620 colon 28.2% | MCF7 breast 16.3% | HCT-116 colon 12.7% | HCC-2998 colon 32.1% | KM12 colon 37.5%
active: SR leukemia 1.76% | OVCAR-3 ovarian -44.1% | HS 578T breast -6.63%

COc1ccc(-c2cc(-c3ccccc3)nc(SCCCCCC(=O)NO)n2)cc1
inactive: SR leukemia 21.9% | RPMI-8226 leukemia 21.2% | OVCAR-8 ovarian 36.1% | OVCAR-5 ovarian 41.4% | OVCAR-4 ovarian 80.1% | SK-OV-3 ovarian 50.3% | IGROV1 ovarian 51.7% | OVCAR-3 ovarian 65% | HS 578T breast 56% | NCI/ADR-RES ovarian 56.9% | T-47D breast 22.7% | MDA-MB-435 melanoma 37.5% | SW-620 colon 29.7% | MCF7 breast 49.8% | HCT-116 colon 21.6% | HCC-2998 colon 78.8% | KM12 colon 70.8%

COCCCNc1nc(NC(=O)c2cc(OC)cc(OC)c2)cc(-c2cccnc2)n1
inactive: SR leukemia 80.6% | RPMI-8226 leukemia 69.3% | OVCAR-8 ovarian 79.3% | OVCAR-5 ovarian 95.7% | OVCAR-4 ovarian 108% | SK-OV-3 ovarian 105% | IGROV1 ovarian 102% | OVCAR-3 ovarian 113% | HS 578T breast 95.3% | NCI/ADR-RES ovarian 83.5% | T-47D breast 63.8% | MDA-MB-435 melanoma 100% | SW-620 colon 101% | MCF7 breast 97.8% | HCT-116 colon 90.3% | HCC-2998 colon 110% | KM12 colon 103%

O=S(=O)(NCCCNc1nccc(-c2c(-c3cccc(F)c3)nc3occn23)n1)c1cccc2ccccc12
active: T-47D breast 4.4% | HCC-2998 colon 2.75%
inactive: SR leukemia 50.7% | RPMI-8226 leukemia 28.2% | OVCAR-8 ovarian 42.1% | OVCAR-5 ovarian 66.7% | OVCAR-4 ovarian 34.6% | SK-OV-3 ovarian 55.6% | IGROV1 ovarian 14.4% | OVCAR-3 ovarian 56.3% | HS 578T breast 23.4% | NCI/ADR-RES ovarian 48.2% | BT-549 breast 45% | MDA-MB-435 melanoma 15.7% | SW-620 colon 24.2% | HCT-116 colon 23.4% | KM12 colon 15.7%

COc1ccc(N(c2nc(-c3ccc([N+](=O)[O-])cc3)cs2)C(C)C)cc1
inactive: SR leukemia 66.5% | RPMI-8226 leukemia 52.7% | OVCAR-8 ovarian 89.6% | OVCAR-5 ovarian 109% | OVCAR-4 ovarian 70% | SK-OV-3 ovarian 81.7% | IGROV1 ovarian 80.4% | OVCAR-3 ovarian 81.1% | HS 578T breast 85% | NCI/ADR-RES ovarian 86.2% | T-47D breast 53.4% | BT-549 breast 97% | MDA-MB-435 melanoma 89% | SW-620 colon 88.1% | HCT-116 colon 76.3% | HCC-2998 colon 101% | KM12 colon 75.7%

COc1ccc2c(c1)C(C)Cc1c(Cl)ncnc1N2C (stereo unspecified)
inactive: OVCAR-5 ovarian 41.5% | SK-OV-3 ovarian 12.2% | IGROV1 ovarian 23.7% | HS 578T breast 16.9% | HCC-2998 colon 22.3%
active: SR leukemia -2.06% | RPMI-8226 leukemia -2.61% | OVCAR-8 ovarian 7% | OVCAR-4 ovarian 7.09% | OVCAR-3 ovarian 2.22% | NCI/ADR-RES ovarian 2.03% | T-47D breast 4.2% | MDA-MB-435 melanoma -25.2% | SW-620 colon 3.63% | MCF7 breast 1.16% | HCT-116 colon 7.03% | KM12 colon 4.12%

Cc1ccc(Oc2c(/C=N/NC(=O)Cn3c(=O)sc4ccccc43)c(C)nn2-c2ccccc2)cc1
inactive: SR leukemia 41.8% | RPMI-8226 leukemia 32.8% | OVCAR-8 ovarian 54.8% | OVCAR-5 ovarian 74.1% | OVCAR-4 ovarian 46.2% | SK-OV-3 ovarian 66.6% | IGROV1 ovarian 44.4% | OVCAR-3 ovarian 54.2% | HS 578T breast 63.2% | NCI/ADR-RES ovarian 50.2% | T-47D breast 20.4% | MDA-MB-435 melanoma 61.7% | SW-620 colon 68.4% | MCF7 breast 31.1% | HCT-116 colon 37% | HCC-2998 colon 69.2% | KM12 colon 49.3%

Cc1ccc(N)c(O)c1
active: HCC-2998 colon -4.78%
inactive: SR leukemia 112% | RPMI-8226 leukemia 61.9% | OVCAR-8 ovarian 96% | OVCAR-5 ovarian 108% | OVCAR-4 ovarian 84.2% | SK-OV-3 ovarian 112% | IGROV1 ovarian 69.6% | OVCAR-3 ovarian 87.7% | HS 578T breast 92.9% | NCI/ADR-RES ovarian 92.8% | T-47D breast 94.1% | MDA-MB-435 melanoma 102% | SW-620 colon 92.2% | MCF7 breast 83.5% | HCT-116 colon 85.2% | KM12 colon 99.5%

CS(=O)(=O)c1cccnn1
inactive: SR leukemia 167% | RPMI-8226 leukemia 97% | OVCAR-8 ovarian 106% | OVCAR-5 ovarian 81.1% | OVCAR-4 ovarian 80.9% | SK-OV-3 ovarian 116% | IGROV1 ovarian 78% | OVCAR-3 ovarian 103% | HS 578T breast 89.2% | NCI/ADR-RES ovarian 96% | T-47D breast 95.2% | MDA-MB-435 melanoma 104% | SW-620 colon 95.5% | MCF7 breast 94% | HCT-116 colon 96.5% | HCC-2998 colon 110% | KM12 colon 106%
